Screens as filed in PubChem BioAssay.
The list is not random: actives were taken first. Their share in the collection is about 3.5%.
mHTT-CaM PPI inh: inhibitors of human mutant huntingtin-calmodulin interaction; P42858; AlphaScreen His-mHTT/GST-CaM binding, luminescence; inhibition, % at 15 µM; 190,000 compounds, 3.6% hits; AID 1671202;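 note: 0% = both proteins with DMSO and 100% = one protein alone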
Pf apPOL inh: Pf-apPOL DNA polymerase inhibition. Recombinant Pf-apPOL, molecular beacon fluorescence, 1.5 h. inhibition, % at 10 µM. 210,000 compounds, 0.25% hits
Active calls of the source: *; i = inactive; nt = no result shown; ! = not confirmed by another sample. Cut-off read from the data, not from the text of the source: active = inhibition above about 50%; inactive = the rest.

SMILES	mHTT-CaM PPI inh	Pf apPOL inh
O=C(c1nc(-c2cccc(F)c2)n2c1CCCCC2)N1CCN(c2ccccn2)CC1	22.0	2.5
CCn1ncc(CN2CCCC(Nc3ncnc4c3CCC4)C2)c1C (stereo not given)	-10.0	-4.9
Cc1cccc(N2CCN(C(=O)NC(C)C)C(C)C2=O)c1C (stereo not given)	1.3	-0.5
C[C@@]12CCC=C[C@H]1[C@H](c1cccc(Br)c1)N(Cc1ccccc1)C2=O	21.3	0.4
CC(=O)N(C1=C(N(C)C)C(=O)c2ccccc2C1=O)c1cccc(Cl)c1	18.3	-7.0
O=C(NCc1ccc(F)cc1)c1ccc2c(c1)NC(=O)C(N1CCOCC1)S2 (stereo not given)	-1.0	-10.3
Cc1cc(N2CCCCC2)nc2ccc(NC(=O)/C=C/c3cccs3)cc12	33.0	-5.4
COc1cc(C2CC(=O)Nc3n[nH]c(-c4ccc(Cl)cc4)c32)cc(OC)c1OC (stereo not given)	100.1*	1.0
O=C(Nc1nnc(-c2cc(Cl)sc2Cl)o1)C1COc2ccccc2O1 (stereo not given)	81.2*	-185.5
COc1cc(OC)cc(C(=O)NCCC2CCN(C(=O)c3ccccc3)CC2)c1	31.3	-1.3
O=C(O)CNC(=O)/C(=C\c1ccc2c(c1)OCO2)NC(=O)c1ccco1	-2.0	-4.8
Cn1c(=O)c2cc(C(=O)Nc3ccc(C(F)(F)F)cc3)nn2c2ccccc21	-7.7	0.7
N/C(=N\OC(=O)c1ccccc1F)c1ccccn1	i	11.7
COc1cc(C=C2SC(=S)N(c3ccc(C(=O)O)c(O)c3)C2=O)ccc1O	69.9*	-46.1
CCOC(=O)C=CCOc1cc2c(C(=O)OCC)c(C)oc2cc1Br	-9.6	-4.8
O=C(CCNc1cccc(F)c1)c1cccc([N+](=O)[O-])c1	16.0	2.8
COc1ccc(-c2nc3cccnc3n2C2CCN(C(=O)NCc3cccc(F)c3)C2)cc1 (stereo not given)	40.8	-7.3
O=C(CSc1cccc2cccnc12)NC1CCCCC1	15.6	-1.7
COc1ccc(-c2ccc(CN3C(CC(C)C)C(=O)N(Cc4cn(CCC5OCCCO5)nn4)CCS3(=O)=O)cc2)cc1OC (stereo not given)	20.7	2.0
COc1cccc2cc(C(=O)Nc3nccs3)c(=Nc3ccc(C)c(C)c3)oc12	2.0	4.1
COCCCNC(=O)N1CCCC1c1cccc(F)c1 (stereo not given)	-6.5	-1.5
CCOc1ccc(NC(=O)C2CN(S(=O)(=O)c3cccnc3)CC23CCCCC3)cc1 (stereo not given)	52.2*	-1.2
COc1ccccc1CNS(=O)(=O)c1ccc(F)c(C(=O)Nc2ccc(F)c(F)c2)c1	-1.0	1.0
CN(C)/C=C1\C(=O)N(c2nc3ccccc3s2)N=C1c1ccccc1	-1.0	-9.4
Cc1cccc(N=c2scc(-c3ccc(F)cc3)n2CCO)c1	65.0*	-1.9
SMILES	mHTT-CaM PPI inh	Pf apPOL inh
CC/C(C)=C1\C(=O)NN(c2ccc(Br)cc2)C1=O	74.0*	-1.2
CCNc1cc(N2CCC(CCC(=O)Nc3ccc(OC)c(OC)c3)CC2)ncn1	8.1	-1.3
CC1=C(C(=O)Nc2ccccn2)C(c2ccc(OCc3ccccc3)cc2)n2nnnc2N1 (stereo not given)	46.0	6.3
CCC1=NN(C(=O)c2ccccc2)C(O)(c2ccc(Br)cc2)C1 (stereo not given)	33.0	-2.0
OC[C@H]1O[C@@H](n2cnc3c(NC4CCCCC4)ncnc32)[C@H](O)[C@@H]1O	nt	8.5
Cc1nc(CCNC(=O)C2CCN(C(=O)Cc3ccccc3)CC2)cs1	-8.7	-3.6
N#Cc1c(C#N)c(N)n(N)c1N	100.3*	nt
Cc1nn(Cc2ccc(Cl)c(Cl)c2)c(C)c1NC(=O)c1cc(-c2ccco2)on1	57.0*	2.4
CCn1ncc(Br)c1C(=O)Nc1cccc(C(=O)O)c1	0.0	-2.8
Cc1cccc(N2C(=O)CSC23CCN(C(=O)C(C)Cl)CC3)c1 (stereo not given)	-4.7	0.9
N#CC1=C(N)SC(N)=C(C#N)C1c1cccs1	62.7*!	-6.1
COc1ccc(NC(=O)C2CCN(c3cncnc3N3CCCCC3)CC2)c(C)c1	6.3	1.1
CCc1ccc(S(=O)(=O)N=C2C=C(Nc3ccccc3)C(=O)c3ccccc32)cc1	93.0*	2.5
CC(C)Cn1c(C2CCN(C(=O)c3cc(-c4cccs4)[nH]n3)C2)nc2ccncc21 (stereo not given)	43.2	2.5
Cc1ccc2nc(/C(C#N)=C/c3ccc(O)c([N+](=O)[O-])c3)[nH]c2c1	59.0*	-0.3
Cc1ccc(C(=O)N2Cc3ccccc3CC2C(=O)O)cc1 (stereo not given)	53.0*	-0.6
CCCOc1ccc(C2CC(=O)Nc3n[nH]c(C)c32)cc1OC (stereo not given)	1.9	-2.5
COc1ccc(CC(=O)N2CCCC(C)(C(=O)NCc3ccccc3C)C2)cc1OC (stereo not given)	0.5	-2.2
CC(C)(C)C1CC=C2C(C#N)=C(N)C(C#N)(C#N)C(c3ccc(Cl)cc3)C2C1 (stereo not given)	62.0*	-3.1
CCOc1ccc(N2CC(c3nnc(NC(=O)c4ccccc4)o3)CC2=O)cc1 (stereo not given)	82.3*	-2.8
Cc1ccc(CN2C(=O)c3ccccc3C2C(=O)NC2CCCC(C)C2C)cc1 (stereo not given)	11.0	-12.7
COc1ccc(CN2CCN(Cc3cccc([N+](=O)[O-])c3)CC2)c(OC)c1	-0.2	-0.2
CC1=NN(c2ccccc2)C(=O)/C1=C/c1ccc2c(c1)OCO2	8.0	3.7
CCOc1ccc(NC2=CC(=NS(=O)(=O)c3ccc(OCC)cc3)c3ccccc3C2=O)cc1	75.0*	-2.2
COc1cc(C(CCN2CCCC(C)C2)c2c(OC)cc(OC)c3c2OC(=O)CC3c2ccc(N(C)C)cc2)cc(OC)c1OC (stereo not given)	93.2*	7.3
SMILES	mHTT-CaM PPI inh	Pf apPOL inh
O=C1CSC(c2cc3c(cc2[N+](=O)[O-])OCO3)N1c1ccccc1F (stereo not given)	16.0	-2.5
O=C(NC(Nc1cccc(Cl)c1)C(Cl)(Cl)Cl)c1cccc([N+](=O)[O-])c1 (stereo not given)	95.0*	2.9
CC(C)C(=O)N1CCN(c2ccc(Br)cc2)C(=O)C1C (stereo not given)	-1.0	-4.2
COc1ccc(-c2csc(=Nc3ccc(Cl)cc3)n2CCCO)cc1F	76.0*	0.4
Cc1cccc(NC(=O)CSc2cn(CCNC(=O)c3ccc(F)cc3)c3ccccc23)c1	40.0	-6.1
Cc1ccc(NC(=O)c2cnc(-c3ccc(C)cc3)nc2-c2ccncc2)cc1	-0.2	-0.3
O=C(c1ccc2c(c1)C1C=CCC1C(c1cccc([N+](=O)[O-])c1)N2)N1CCCCC1 (stereo not given)	81.3*	-1.1
Cc1ccc(CNC(=O)c2ccc(N3C(=O)NC4CC3(C)Oc3ccccc34)cc2)cc1 (stereo not given)	55.0*	-7.8
O=C(NC1CCCC1)C(c1cc2c(cc1[N+](=O)[O-])OCO2)N1CCC(Cc2ccccc2)CC1 (stereo not given)	39.0	3.7
CC1(C)CC(=O)C2=C(C1)N1C(=C(C#N)C2c2cccnc2)NC(=O)c2c1sc1c2CCCC1 (stereo not given)	27.0	-1.2
COc1ccc([N+](=O)[O-])cc1NC(=O)C1CC(=O)NC(=N)S1 (stereo not given)	1.0	58.7*
CCOC(=O)CC[C@H]1CC[C@]2(CCCN(C(=O)c3ccno3)C2)O1	78.3*	-2.6
COc1ccc(C2=CC(c3cc(Br)ccc3OC(F)F)n3ncnc3N2)cc1 (stereo not given)	3.0	-4.9
O=C1C=C(c2cccc([N+](=O)[O-])c2)C(=O)N1c1ccc(Cl)cc1	31.0	-4.4
COc1ccc(NC(=O)N2CCC(n3c(-c4ccoc4)nc4cccnc43)C2)cc1F (stereo not given)	-1.1	-2.7
Cc1ccc(CNC(=O)Cc2cn(C)c3ncccc23)cc1	-15.0	1.5
CCC(=O)NCc1nc2c(n1C)CN(C(=O)c1cc(F)cc(F)c1)CC2	7.5	2.2
CN1CCC(NC(=O)C2CCN(c3nc4ccc(-c5cncnc5)nc4s3)CC2)CC1	7.9	-1.6
